Data published in PubChem BioAssay AID1159580 (chemical genetic matrix, 2015).
The whole screen tested about 5,500 compounds, of which about 2,000 (36%) were called active. About 18% were inconclusive and are not listed. No stated cut-off is given here; in the data, active means normalized growth mostly below about 0.91 (no sharp cut-off); inconclusive means no clear call, values can overlap the other calls; inactive means mostly above about 0.92. This is one part of the list.

Assay: chemical genetic growth profiling, strain panel (AID 1159580);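 further: tested at 20 µM; growth read once vehicle control cultures reached saturation at 30 °C; 1 = growth at the plate median or of vehicle wells; lower values mean less growth of the strain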
Details: growth OD

Measured: normalized growth

Nc1ncnc2c1ncn2[C@@H]1O[C@H](CO)[C@@H](O)[C@@H]1O
inactive: S. cerevisiae deletion strains, locus YJR075W, strain HOC1, active compounds read low 1.02 | S. cerevisiae deletion strains, locus YKL009W, strain mrt4, active compounds read low 1.08 | S. cerevisiae deletion strains, locus YKL068W, active compounds read low 1.01 | S. cerevisiae deletion strains, locus YKL085W, strain MDH1 (second series), active compounds read low 1 | S. cerevisiae deletion strains, locus YKL085W, strain MDH1, active compounds read low 1 | S. cerevisiae deletion strains, locus YKL160W, strain elf1, active compounds read low 1 | S. cerevisiae deletion strains, locus YKL190W, strain CNB1, active compounds read low 0.996 | S. cerevisiae deletion strains, locus YKR001C, strain vps1, active compounds read low 1.04 | S. cerevisiae deletion strains, locus YKR026C, strain gcn3, active compounds read low 1.01 | S. cerevisiae deletion strains, locus YKR091W, strain srl3, active compounds read low 1.01 | S. cerevisiae deletion strains, locus YLL001W, strain dnm1, active compounds read low 1.02 | S. cerevisiae deletion strains, locus YLL026W, active compounds read low 1 | S. cerevisiae deletion strains, locus YLL041C, strain sdh2, active compounds read low 1.01 | S. cerevisiae deletion strains, locus YLR027C, strain aat2, active compounds read low 1.01 | S. cerevisiae deletion strains, locus YLR039C, strain RIC1, active compounds read low 1.02 | S. cerevisiae deletion strains, locus YLR058C, strain SHM2, active compounds read low 1.01 | S. cerevisiae deletion strains, locus YLR102C, strain apc9, active compounds read low 1.02 | S. cerevisiae deletion strains, locus YLR113W, strain HOG1, active compounds read low 1 | S. cerevisiae deletion strains, locus YLR221C, strain rsa3, active compounds read low 1.01 | S. cerevisiae deletion strains, locus YLR258W, strain gsy2, active compounds read low 1.01 | S. cerevisiae deletion strains, locus YLR262C, strain YPT6 (second series), active compounds read low 1.03 | S. cerevisiae deletion strains, locus YLR262C, strain YPT6, active compounds read low 1.03 | S. cerevisiae deletion strains, locus YLR268W, strain sec22, active compounds read low 1.04 | S. cerevisiae deletion strains, locus YLR320W, strain mms22, active compounds read low 1 | S. cerevisiae deletion strains, locus YLR330W, strain CHS5, active compounds read low 1.01 | S. cerevisiae deletion strains, locus YLR342W, strain FKS1 (second series), active compounds read low 0.989 | S. cerevisiae deletion strains, locus YLR342W, strain FKS1, active compounds read low 1.01 | S. cerevisiae deletion strains, locus YLR357W, strain rsc2, active compounds read low 1.04 | S. cerevisiae deletion strains, locus YLR370C, strain arc18, active compounds read low 1.02 | S. cerevisiae deletion strains, locus YLR371W, strain rom2, active compounds read low 1.02 | S. cerevisiae deletion strains, locus YLR384C, strain iki3, active compounds read low 1.01 | S. cerevisiae deletion strains, locus YLR418C, strain cdc73, active compounds read low 1.05 | S. cerevisiae deletion strains, locus YML016C, strain PPZ1, active compounds read low 1.01 | S. cerevisiae deletion strains, locus YML032C, strain rad52, active compounds read low 1.03 | S. cerevisiae deletion strains, locus YML120C, strain ndi1, active compounds read low 1.01 | S. cerevisiae deletion strains, locus YML124C, strain tub3, active compounds read low 1.03 | S. cerevisiae deletion strains, locus YMR058W, strain fet3, active compounds read low 1.02 | S. cerevisiae deletion strains, locus YMR078C, strain ctf18, active compounds read low 1.03 | S. cerevisiae deletion strains, locus YMR125W, strain sto1, active compounds read low 1.01 | S. cerevisiae deletion strains, locus YMR129W, active compounds read low 1.01 | S. cerevisiae deletion strains, locus YMR205C, strain PFK2, active compounds read low 1.03 | S. cerevisiae deletion strains, locus YMR223W, strain ubp8, active compounds read low 1.03 | S. cerevisiae deletion strains, locus YMR231W, strain pep5, active compounds read low 1.01 | S. cerevisiae deletion strains, locus YMR263W, strain SAP30, active compounds read low 1.01 | S. cerevisiae deletion strains, locus YMR307W, strain GAS1, active compounds read low 1.01 | S. cerevisiae deletion strains, locus YNL067W, strain RPL9B, active compounds read low 1.01 | S. cerevisiae deletion strains, locus YNL071W, strain lat1, active compounds read low 1.02 | S. cerevisiae deletion strains, locus YNL128W, strain TEP1, active compounds read low 1.02 | S. cerevisiae deletion strains, locus YNL153C, strain GIM3, active compounds read low 1.01 | S. cerevisiae deletion strains, locus YNL183C, strain NPR1, active compounds read low 0.952 | S. cerevisiae deletion strains, locus YNL209W, strain ssb2, active compounds read low 1.01 | S. cerevisiae deletion strains, locus YNL233W, strain BNI4, active compounds read low 1.02 | S. cerevisiae deletion strains, locus YNL248C, strain rpa49, active compounds read low 1.01 | S. cerevisiae deletion strains, locus YNL250W, strain rad50, active compounds read low 1.03 | S. cerevisiae deletion strains, locus YNL271C, strain bni1, active compounds read low 1.03 | S. cerevisiae deletion strains, locus YNL298W, strain CLA4, active compounds read low 1.02 | S. cerevisiae deletion strains, locus YNL307C, strain MCK1, active compounds read low 1.03 | S. cerevisiae deletion strains, locus YNL322C, strain KRE1 (second series), active compounds read low 1.02 | S. cerevisiae deletion strains, locus YNL322C, strain KRE1, active compounds read low 1.01 | S. cerevisiae deletion strains, locus YNR049C, strain mso1, active compounds read low 1.02 | S. cerevisiae deletion strains, locus YNR052C, strain pop2, active compounds read low 1.03 | S. cerevisiae deletion strains, locus YOL006C, strain TOP1, active compounds read low 1.06 | S. cerevisiae deletion strains, locus YOL012C, strain htz1 1.2 | S. cerevisiae deletion strains, locus YOL147C, strain pex11, active compounds read low 1.03 | S. cerevisiae deletion strains, locus YOR001W, strain rrp6, active compounds read low 1.02 | S. cerevisiae deletion strains, locus YOR061W, strain CKA2, active compounds read low 1.02 | S. cerevisiae deletion strains, locus YOR069W, strain VPS5, active compounds read low 1 | S. cerevisiae deletion strains, locus YOR070C, strain gyp1, active compounds read low 1.02 | S. cerevisiae deletion strains, locus YOR080W, strain dia2, active compounds read low 1 | S. cerevisiae deletion strains, locus YOR083W, strain WHI5, active compounds read low 1.01 | S. cerevisiae deletion strains, locus YOR106W, strain vam3, active compounds read low 1.01 | S. cerevisiae deletion strains, locus YOR136W, strain idh2, active compounds read low 1.03 | S. cerevisiae deletion strains, locus YOR144C, strain elg1, active compounds read low 1.03 | S. cerevisiae deletion strains, locus YOR184W, strain ser1, active compounds read low 1.05 | S. cerevisiae deletion strains, locus YOR231W, strain MKK1, active compounds read low 0.981 | S. cerevisiae deletion strains, locus YOR265W, strain rbl2, active compounds read low 1 | S. cerevisiae deletion strains, locus YOR270C, strain vph1, active compounds read low 1.06 | S. cerevisiae deletion strains, locus YOR290C, strain snf2, active compounds read low 1.03 | S. cerevisiae deletion strains, locus YOR316C, strain cot1, active compounds read low 1.03 | S. cerevisiae deletion strains, locus YPL051W, strain arl3, active compounds read low 1.01 | S. cerevisiae deletion strains, locus YPL055C, strain LGE1, active compounds read low 1.04 | S. cerevisiae deletion strains, locus YPL078C, strain atp4, active compounds read low 1.02 | S. cerevisiae deletion strains, locus YPL106C, strain sse1, active compounds read low 1.02 | S. cerevisiae deletion strains, locus YPL240C, strain hsp82, active compounds read low 1.03 | S. cerevisiae deletion strains, locus YPL241C, strain CIN2, active compounds read low 1 | S. cerevisiae deletion strains, locus YPL256C, strain CLN2, active compounds read low 0.963 | S. cerevisiae deletion strains, locus YPR119W, strain clb2, active compounds read low 1.03 | S. cerevisiae deletion strains, locus YPR141C, strain kar3, active compounds read low 1.03 | S. cerevisiae deletion strains, locus YPR163C, strain tif3, active compounds read low 1.04 | S. cerevisiae deletion strains, locus YPR167C, strain met16, active compounds read low 1.03 | S. cerevisiae deletion strains, strain wtn01, active compounds read low 1.02 | S. cerevisiae strains, strain wild type, active compounds read low 1.01
